# Sampled rows, rich in hits. Any-hit rate of the full collection: about 2.8%.
# p-CIP stab down – p/CIP protein destabilization. Q05BA5. hit rate 0.01% among 290,000. F442A p/CIP-EGFP cells, EGFP fluorescence, 16 h. AID 1984. decrease of EGFP signal, % at 10 µM;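 active = EGFP signal decrease of at least 30% at 10 µM or well 3 SD below plate mean, unless failing retest; inactive = the rest, including hits failing retest or dose response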
# PolyA inhibitor – yeast polyadenylation inhibition. activity score, % at 12 µM. hit rate 0.02% among 300,000. S. cerevisiae SKY197-pL101 polyadenylation reporter, beta-gal luminescence; efflux-impaired pdr1/pdr3 knockout yeast; score 100 = 6 SD above DMSO. AID 1875;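 active = lowest replicate activity score at least 50, where 100 means six control SD above control mean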;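 also: yeast exposed to compound for 9 h at 30 °C; higher score means more reporter readthrough which indicates perturbed polyadenylation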
# Platelet DG rel – modulates dense granule release in human platelets. human platelet-rich plasma, SFLLRN dense granule ATP release, luminescence. inhibition, %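 (compounds screened at 7.5 µM in platelet-rich plasma)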. hit rate 0.22% among 300,000. AID 1663;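 active = mean replicate score, as percent of positive control, at or above 50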
# HIF activator – HIF pathway transcriptional activation. activation, % at 7.5 µM (by protocol). U2OS HRE-luciferase reporter, luminescence; normalized: DMSO 0%, desferrioxamine 100%. AID 1910. hit rate 0.32% among 300,000;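 active = mean activation of at least 10% of the iron chelator positive control signal, with at least half of replicates also reaching 10%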
# AHR act – human AHR activation. P35869. AHR-responsive luciferase reporter cells, luminescence. activation, % at 5 µM. hit rate 2.5% among 320,000. AID 2796; in the data active = activation above about 47%;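 also: 0% = vehicle wells and 100% = reference agonist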
# Starred values were filed as active, the others as inactive; nt = no result given.
SMILES,p-CIP stab down,PolyA inhibitor,Platelet DG rel,HIF activator,AHR act
COc1ccc(NC(=O)c2cc(Br)ccc2Cl)c(OC)c1,-2,-8,9,-2,107*
O=C(O)CCc1c(C(=O)O)[nH]c2ccccc12,1,8,8,0,3
N#Cc1cc(-c2ccccc2)nc(N2CCNCC2)n1,-4,6,7,0,50*
CN1CCc2c(sc3nc(NCCO)n(-c4cccc(Cl)c4)c(=O)c23)C1,3,24,9,-1,0
COc1cccc(-c2cn3nc(C)c(C)nc3n2)c1,-2,12,74*,0,10
Cc1ccc(-c2[nH]ncc2C(=O)c2cccc(F)c2)c(O)c1,-6,-4,-24,-26,9
Nc1c(Cl)cc(C2=NCCn3nc4ccccc4c32)cc1Cl,nt,1,-9,0,35
C=CCN(c1ccccc1)S(=O)(=O)c1ccc2c(c1)NC(=O)C(C)C(=O)N2 (centres undefined),-8,40,6,0,2
Cc1nc2ccccc2c(=O)n1CCc1ccccc1,-3,-10,-11,0,51*
CC1(c2nnc(-c3cccc(Cl)c3)o2)CC(c2ccc(OC(F)(F)F)cc2)=NO1 (centres undefined),1,-13,-1,0,2
COc1ccc(C(=O)Nc2ccc3c(c2)nc(CCNC(C)=O)n3C)cc1,0,12,0,2,1
O=C(NC1=NCCS1)c1ccc(Cl)c(S(=O)(=O)N2CCOCC2)c1,-1,11,0,0,8
Nc1ccc2c3c(cccc13)CC2,-3,-3,11,2,55*
COc1ccc(C(=O)Nc2ccccc2C(=O)Nc2ccc(C(=O)O)cc2)cc1,3,-7,4,1,1
Cc1ccc(/C=C/C(=O)CCC(=O)O)cc1,-12,-8,1,0,2
COc1ccc2cc(-c3cccnc3)ncc2c1,nt,nt,nt,nt,-10
CC1(C)CCC(=O)N2CC[C@H]3C[C@H](OC(=O)Nc4ccc5c(c4)OCO5)C[C@@H]1[C@H]32,-14,-13,10,5,60*
COc1ccccc1NC(=S)N(Cc1ccco1)Cc1cc2cccc(C)c2[nH]c1=O,-8,-18,-4,0,48*
CCOC(=O)c1oc2ccccc2c1NC(=O)C(C)(C)C,-11,-9,16,0,4
CC1=Nn2c(nnc2-c2cc(-c3ccccc3)n[nH]2)SC1,-2,-1,4,0,79*
O=C(N/N=C/c1cc(Br)ccc1O)c1ccncc1,-8,1,-18,34*,27
Cc1ccc(NC(=O)Nc2ncccc2C)cc1,-3,-21,2,3,57*
COc1cccc(N=Nc2ccc(O)c3ncccc23)c1,10,2,18,7,9
C/C(=N\Nc1ccc(F)cc1F)c1ccc(F)cc1,2,-5,2,0,60*
CSc1ncccc1C(=O)NC(C)CCc1ccccc1 (centres undefined),-5,1,4,-3,0
SMILES,p-CIP stab down,PolyA inhibitor,Platelet DG rel,HIF activator,AHR act
CCSc1nc2c([nH]c3ccccc32)c(=O)n1C,-5,-20,-6,0,37
c1ccc(CNc2nc3ccccc3n3cnnc23)nc1,-1,0,-26,0,50*
Fc1ccc(-c2nnc(NC3=NCCCCC3)o2)cc1,6,7,64*,-4,-13
O=C(O)CCC(=O)Nc1ccc(C(=O)OCC(=O)c2ccc(Cl)cc2Cl)cc1,-6,-4,1,0,-1
CC1CCN(Cc2nnc(-c3cccc(Br)c3)o2)CC1,2,2,7,2,-1
C[C@@H]1CN(Cc2cn(C)nc2-c2cccc(Cl)c2)C[C@H](C)O1,-5,7,-4,0,-2
CCCCC(=O)NC(c1cccs1)c1cc(Cl)c2cccnc2c1O (centres undefined),-30,-16,-4,34*,-1
NC(=O)c1nsc(C(=O)N(c2cccc(F)c2)C(C(=O)NCC2CCCO2)c2c[nH]c3ccccc23)c1N (centres undefined),1,-3,-10,0,65*
CC(C)C(=O)Nc1cccc(-c2csc(-c3ccccc3)n2)c1,0,-14,20,2,68*
COCCNC(=O)c1cc2c3ccccc3n(C)c2s1,4,-13,9,0,49*
COc1ccc(/C=N/n2c(-c3ccccc3)n[nH]c2=S)cc1,-6,-21,-2,-1,5
Fc1ccc(/C=C\c2nccc3c2[nH]c2ccccc23)cc1,7,-29,-8,0,35
Cc1ccc(C(=O)N/N=C\c2ccncc2)s1,-6,-8,0,1,55*
Cc1nn(Cc2ccccc2Cl)c2sc(C(=O)NC(C)(C)C)cc12,-7,13,-12,-1,15
CCOC(=O)c1c(C)[nH]c(C)c1C(=O)Cn1nnc(-c2ccccc2C)n1,nt,0,-2,-1,49*
O=C(Nc1cc(C(F)(F)F)ccc1Cl)c1ccc(NC(=O)C(F)(F)F)cc1,2,-36,16,-1,75*
COc1cccc(-c2nc3ccccc3s2)c1,2,-12,11,1,68*
COc1ccccc1NCC(=O)NN=C1CCS(=O)(=O)c2ccc(F)cc21,nt,nt,nt,nt,49*
CC1(C)CCC(=O)N2CC[C@H]3C[C@H](OC(=O)Nc4ccccc4)C[C@@H]1[C@H]32,0,13,6,5,8
Cc1cc(NC(=O)NC(=O)c2ccccc2F)no1,-8,27,-14,3,23
CCOc1ccccc1NC(=O)c1csc(C)c1C,4,-24,-8,0,71*
CN1CCN(c2ccccc2NC(=O)c2ccccc2F)CC1,-6,0,-1,0,4
O=C1C=C(c2ccc(-c3ccccc3)c(F)c2)C[C@@H](c2ccc3c(c2)OCO3)C1,nt,nt,nt,nt,3
CSc1ncc(CO)n1Cc1ccccc1,11,-4,-2,-1,-3
COc1ccc(/C=N/Nc2ccc([N+](=O)[O-])cc2)cc1O,-5,-46,-1,5,7
O=C(Nc1ccc(Cl)cc1)Nc1nc(-c2sccc2Br)cs1,-5,-5,-11,-2,62*
N#C/C(=C\c1c(Cl)cccc1Cl)c1nc2ccccc2[nH]1,4,-32,7,-14,69*
Cn1c(SCC(=O)Nc2ccc(F)cc2F)nnc1-c1cccnc1,-15,-13,5,0,48*
Cc1cc(O)ccc1N/C=C(\C#N)c1nc2ccccc2o1,8,13,-2,0,54*
